Test results published in PubChem BioAssay AID488789 (Broad Institute, 2010).
Potency and affinity values are given separately. Inconclusive results are not listed.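 Rule for the calls: active = samples whose fitted half-maximal inhibition concentration is no more than ten times the top valid dose tested; inconclusive = flat response between -70 and -30, or invalid curve fit; inactive = flat within 30 of zero, potency above limit, or signal rising.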

target: Trypsin (Sus scrofa) (UniProt P00761); assay: porcine trypsin inhibitors, dose response, selectivity assay for Rce1 protease inhibitor project, biochemical, quenched peptide fluorescence, cherry-pick (AID 488789); conditions: quenched peptide cleavage fluorescence; series mostly up to 10 µM; activity change, negative = inhibition: at the top concentration;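 note: more negative means stronger trypsin inhibition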
Sequence (P00761 whole entry, looked up): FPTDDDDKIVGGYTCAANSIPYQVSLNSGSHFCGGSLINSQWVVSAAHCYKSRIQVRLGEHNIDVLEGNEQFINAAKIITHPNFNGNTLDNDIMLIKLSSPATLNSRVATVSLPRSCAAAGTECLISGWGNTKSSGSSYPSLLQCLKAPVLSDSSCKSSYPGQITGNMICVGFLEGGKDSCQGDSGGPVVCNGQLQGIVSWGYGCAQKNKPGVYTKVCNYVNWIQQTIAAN

Activity change, negative = inhibition, inactive:
CC(C)CNC(=O)COc1cccc(C(=O)NCc2ccccc2)c1 7.6%, O=C(c1cc(-c2ccccc2)nc2ccccc12)N1CCN(c2ccccn2)CC1 0.77%, COc1ccc(-c2cc(C(=O)N3CCN(c4ccccc4)CC3)c3ccccc3n2)cc1 -3.79%, O=C(C[n+]1cc2ccccc2c2ccccc21)c1ccccc1 -8.51%, Cc1ccc(/C=N/NC(=O)c2nnn(-c3nonc3N)c2C(C)C)o1 -6.13%, Cc1cc(C)cc(N2CC(O)=C(c3nc4ccccc4c(=O)[nH]3)C2=N)c1 -4.42%, NC(=O)CSC1=Nc2ccccc2C2=NC(c3ccccc3)C(=O)N12 (configuration not stated) -14.2%, CC(=O)N1c2ccc([N+](=O)[O-])cc2NC(=O)CC1C (configuration not stated) 3.92%, Cc1ccc(SCc2c(C(=O)N/N=C/c3ccccc3)nnn2-c2nonc2N)cc1 1.99%, COC(C/C=C\C(=O)[C@H](C)OCc1ccccc1)OC 18.9%, CCN(CC)c1ccc(C(=O)c2ccccc2C(=O)O)c(O)c1 -0.441%, CCOc1ccc(-c2nc(CCl)cs2)cc1OC -9.87%, CN(C)CCN(C(=O)c1ccc2ccccc2c1)c1nc2ccc(Br)cc2s1 6.49%, COc1ccc(NS(=O)(=O)c2ccc3oc(=O)c4[nH]c(=O)c(=O)n(C)c4c3c2)cc1 20.9%, Cc1ccsc1/C=N/NC(=O)c1nnn(-c2nonc2N)c1C(C)C 4.12%, Cc1ccc(Nc2nc(-c3ccc(S(=O)(=O)N4CCOCC4)cc3)cs2)cc1Cl 3.37%, Nc1nonc1-n1nnc(C(=O)N/N=C/c2cccc(Cl)c2)c1CSc1ccc(Cl)cc1 7.37%, COc1ccccc1NC(=O)CN(c1ccc(C23CC4CC(CC(C4)C2)C3)cc1)S(C)(=O)=O 13.8%, CCCCCCCCNC(C)C(O)c1ccc(SC(C)C)cc1 (configuration not stated) 3.86%, COc1ccc(C(=O)/C=C/c2ccc(OC)cc2OC)c(O)c1 7.28%, CCCCCc1ccc(OCCOCCn2c[n+](C)c3ccccc32)c(CCCCC)c1 -2.39%, CN1c2ccc(C=O)c3c(C=O)ccc(c23)N(C)C1(C)C 7.96%, Cc1ccc(C(=O)c2c3ccccc3[n+]([O-])n2CCO)cc1 -5.98%, Cc1ccc(S(=O)(=O)CC(=O)N2CCN(c3ccccc3F)CC2)cc1 12.2%, CN(C)CC(C)(C)CNC(=S)NCc1ccc2c(c1)OCO2 17.4%, CN(C(=O)c1ccc2c(c1)SC1=NS(=O)(=O)CCN12)C(c1ccccc1)c1ccccc1 7.2%, Cc1cccc(N2C(=O)c3cccc4c(N5CCCCC5)c([N+](=O)[O-])cc(c34)C2=O)c1C 10.5%, CC(NC(=O)/C(C#N)=C/c1ccc(Cl)c([N+](=O)[O-])c1)c1ccccc1 (configuration not stated) 1.97%, O=C(Nc1cccc2ccccc12)c1ccc(OC(=S)N2CCOCC2)cc1 1.01%, CCOc1cccc(-c2c(C(=O)N/N=C/c3cccs3)nnn2-c2nonc2N)c1 21%, CCCCN(C)CCNC(=O)c1cc2c(-c3cccc(OC)c3)nn(C)c2s1 -9.5%, CCCCOc1ccc(-c2cc(C(F)(F)F)c(C#N)c(SCC(=O)O)n2)cc1 40.4%, Cc1ccccc1NS(=O)(=O)c1ccc(C(=O)NCC(c2ccccc2)N(C)C)cc1 (configuration not stated) 8.17%, COC(C[C@@H]1O[C@@H]1C(=O)[C@@H](C)OCc1ccccc1)OC -0.595%, C=C(C)C1(O)OC(=O)C=C1OC (configuration not stated) 12.6%, CN1CCN(CCCNC(=O)c2cc3c(-c4ccc(Cl)cc4)nn(C)c3s2)CC1 -4.72%, Cc1ccc(NC(=O)CCc2ccc(S(=O)(=O)NC3CCCCC3)cc2)cc1 8.43%
